# Assay results: article PMC11062922 (Nature Chemical Biology, 2023)
# Like-named read-outs stand apart in the source and are kept apart here.
# Columns and labels:
# Conditions in all cases: read-out: apparent Kd, n = 1
# [1] = system: AXL
# [2] = system: CAMKK2
# [3] = system: CDC7
# [4] = system: CDK4
# [5] = system: DYRK1A
# [6] = system: ERCC2
# [7] = system: MAP2K5
# [8] = compound concentrations:100 nM and 1000 nM (sheet 'Lestaurtinib' of Supplementary Table 1),run:Lestaurtinib_02487_R1,Plate:MR012
# [9] = compound concentrations:100 nM and 1000 nM (sheet 'Lestaurtinib' of Supplementary Table 1),run:Lestaurtinib_02496_R3,Plate:MR013
# [10] = compound concentrations:100 nM and 1000 nM (sheet 'Lestaurtinib' of Supplementary Table 1),run:Lestaurtinib_02572_R1,Plate:MR015
# [11] = compound concentrations:100 nM and 1000 nM (sheet 'Lestaurtinib' of Supplementary Table 1),run:Lestaurtinib_02724_R3,Plate:MR021
# [12] = compound concentrations:100 nM and 1000 nM (sheet 'Lestaurtinib' of Supplementary Table 1),run:Lestaurtinib_02339_R2,Plate:MR001
# [13] = compound concentrations:100 nM and 1000 nM (sheet 'Lestaurtinib' of Supplementary Table 1),run:Lestaurtinib_02437_R3,Plate:MR007
# [14] = compound concentrations:100 nM and 1000 nM (sheet 'Lestaurtinib' of Supplementary Table 1),run:Lestaurtinib_02473_R3,Plate:MR010
# [15] = compound concentrations:100 nM and 1000 nM (sheet 'Lestaurtinib' of Supplementary Table 1),run:Lestaurtinib_02496_R2,Plate:MR013
# [16] = compound concentrations:100 nM and 1000 nM (sheet 'Lestaurtinib' of Supplementary Table 1),run:Lestaurtinib_02381_R2,Plate:MR004
# [17] = compound concentrations:100 nM and 1000 nM (sheet 'Lestaurtinib' of Supplementary Table 1),run:Lestaurtinib_02896_R1,Plate:MR030
# [18] = compound concentrations:100 nM and 1000 nM (sheet 'Lestaurtinib' of Supplementary Table 1),run:Lestaurtinib_02443_R2,Plate:MR009
# [19] = compound concentrations:100 nM and 1000 nM (sheet 'Lestaurtinib' of Supplementary Table 1),run:Lestaurtinib_02482_R3,Plate:MR011
substance,measurement,setting,value
Lestaurtinib,potency estimated from few doses,"[1]; compound concentrations:100 nM and 1000 nM (sheet 'Lestaurtinib' of Supplementary Table 1),run:Lestaurtinib_02443_R3,Plate:MR009",2130 nM
same,potency estimated from few doses,[1]; [8],600 nM
same,potency estimated from few doses,[1]; [9],2230 nM
same,potency estimated from few doses,[1]; [10],1420 nM
same,potency estimated from few doses,[1]; [11],1340 nM
same,potency estimated from few doses,[2]; [12],1820 nM
same,potency estimated from few doses,[2]; [13],149 nM
same,potency estimated from few doses,[2]; [14],1930 nM
same,potency estimated from few doses,[2]; [8],596 nM
same,potency estimated from few doses,[2]; [15],2180 nM
same,potency estimated from few doses,"[2]; compound concentrations:100 nM and 1000 nM (sheet 'Lestaurtinib' of Supplementary Table 1),run:Lestaurtinib_02566_R2,Plate:MR014",1960 nM
same,potency estimated from few doses,[2]; [10],1810 nM
same,potency estimated from few doses,"[3]; compound concentrations:100 nM and 1000 nM (sheet 'Lestaurtinib' of Supplementary Table 1),run:Lestaurtinib_02367_R1,Plate:MR003",1400 nM
same,potency estimated from few doses,"[3]; compound concentrations:100 nM and 1000 nM (sheet 'Lestaurtinib' of Supplementary Table 1),run:Lestaurtinib_02367_R3,Plate:MR003",1000 nM
same,potency estimated from few doses,[3]; [16],1530 nM
same,potency estimated from few doses,[3]; [14],2080 nM
same,potency estimated from few doses,"[3]; compound concentrations:100 nM and 1000 nM (sheet 'Lestaurtinib' of Supplementary Table 1),run:Lestaurtinib_02748_R3,Plate:MR024",1650 nM
same,potency estimated from few doses,"[3]; compound concentrations:100 nM and 1000 nM (sheet 'Lestaurtinib' of Supplementary Table 1),run:Lestaurtinib_02752_R1,Plate:MR025",1240 nM
same,potency estimated from few doses,"[3]; compound concentrations:100 nM and 1000 nM (sheet 'Lestaurtinib' of Supplementary Table 1),run:Lestaurtinib_02752_R2,Plate:MR025",1760 nM
same,potency estimated from few doses,"[3]; compound concentrations:100 nM and 1000 nM (sheet 'Lestaurtinib' of Supplementary Table 1),run:Lestaurtinib_02795_R3,Plate:MR022",1510 nM
same,potency estimated from few doses,[3]; [17],591 nM
same,potency estimated from few doses,"[3]; compound concentrations:100 nM and 1000 nM (sheet 'Lestaurtinib' of Supplementary Table 1),run:Lestaurtinib_02896_R2,Plate:MR030",1330 nM
same,potency estimated from few doses,"[3]; compound concentrations:100 nM and 1000 nM (sheet 'Lestaurtinib' of Supplementary Table 1),run:Lestaurtinib_03260_R2,Plate:MR033",1690 nM
same,potency estimated from few doses,"[4]; compound concentrations:100 nM and 1000 nM (sheet 'Lestaurtinib' of Supplementary Table 1),run:Lestaurtinib_02367_R2,Plate:MR003",2190 nM
same,potency estimated from few doses,"[4]; compound concentrations:100 nM and 1000 nM (sheet 'Lestaurtinib' of Supplementary Table 1),run:Lestaurtinib_02407_R2,Plate:MR005",1650 nM
same,potency estimated from few doses,"[4]; compound concentrations:100 nM and 1000 nM (sheet 'Lestaurtinib' of Supplementary Table 1),run:Lestaurtinib_02438_R1,Plate:MR008",2240 nM
same,potency estimated from few doses,"[4]; compound concentrations:100 nM and 1000 nM (sheet 'Lestaurtinib' of Supplementary Table 1),run:Lestaurtinib_02438_R3,Plate:MR008",2250 nM
same,potency estimated from few doses,[4]; [18],2230 nM
same,potency estimated from few doses,[4]; [19],2220 nM
same,potency estimated from few doses,"[4]; compound concentrations:100 nM and 1000 nM (sheet 'Lestaurtinib' of Supplementary Table 1),run:Lestaurtinib_02606_R1,Plate:MR019",1720 nM
same,potency estimated from few doses,[4]; [11],1990 nM
same,potency estimated from few doses,"[4]; compound concentrations:100 nM and 1000 nM (sheet 'Lestaurtinib' of Supplementary Table 1),run:Lestaurtinib_02766_R2,Plate:MR027",1370 nM
same,potency estimated from few doses,[4]; [17],1400 nM
same,potency estimated from few doses,[5]; [12],2310 nM
same,potency estimated from few doses,"[5]; compound concentrations:100 nM and 1000 nM (sheet 'Lestaurtinib' of Supplementary Table 1),run:Lestaurtinib_02381_R3,Plate:MR004",820 nM
same,potency estimated from few doses,[5]; [18],1580 nM
same,potency estimated from few doses,"[5]; compound concentrations:100 nM and 1000 nM (sheet 'Lestaurtinib' of Supplementary Table 1),run:Lestaurtinib_02566_R1,Plate:MR014",1580 nM
same,potency estimated from few doses,"[5]; compound concentrations:100 nM and 1000 nM (sheet 'Lestaurtinib' of Supplementary Table 1),run:Lestaurtinib_02577_R2,Plate:MR016",1670 nM
same,potency estimated from few doses,[5]; [11],987 nM
same,potency estimated from few doses,"[5]; compound concentrations:100 nM and 1000 nM (sheet 'Lestaurtinib' of Supplementary Table 1),run:Lestaurtinib_02766_R1,Plate:MR027",1760 nM
same,potency estimated from few doses,[5]; [17],1690 nM
same,potency estimated from few doses,"[5]; compound concentrations:100 nM and 1000 nM (sheet 'Lestaurtinib' of Supplementary Table 1),run:Lestaurtinib_03172_R3,Plate:MR031",1440 nM
same,potency estimated from few doses,[6]; [13],1320 nM
same,potency estimated from few doses,[6]; [8],161 nM
same,potency estimated from few doses,[6]; [15],1440 nM
same,potency estimated from few doses,[6]; [9],1590 nM
same,potency estimated from few doses,"[6]; compound concentrations:100 nM and 1000 nM (sheet 'Lestaurtinib' of Supplementary Table 1),run:Lestaurtinib_02572_R2,Plate:MR015",261 nM
same,potency estimated from few doses,"[7]; compound concentrations:100 nM and 1000 nM (sheet 'Lestaurtinib' of Supplementary Table 1),run:Lestaurtinib_02364_R1,Plate:MR002",2240 nM
same,potency estimated from few doses,"[7]; compound concentrations:100 nM and 1000 nM (sheet 'Lestaurtinib' of Supplementary Table 1),run:Lestaurtinib_02381_R1,Plate:MR004",1340 nM
same,potency estimated from few doses,[7]; [16],2420 nM
same,potency estimated from few doses,"[7]; compound concentrations:100 nM and 1000 nM (sheet 'Lestaurtinib' of Supplementary Table 1),run:Lestaurtinib_02437_R1,Plate:MR007",2430 nM
same,potency estimated from few doses,"[7]; compound concentrations:100 nM and 1000 nM (sheet 'Lestaurtinib' of Supplementary Table 1),run:Lestaurtinib_02473_R2,Plate:MR010",2440 nM
same,potency estimated from few doses,[7]; [19],2350 nM
